Measurements as given in PubChem BioAssay (NCATS).
Results filed as inconclusive are left out. Active and inactive are the calls of the source. Unless noted, the call rests on the fitted dose curve; in most records, active means well fitted curve in the direction sought with a large enough effect; inconclusive means small, poorly fitted or top-dose-only effect, or another doubt; inactive means no such curve, though single readings can be large; an effect the other way counts as inactive or inconclusive.

Assays:
[1] = Cell Viability - BJ (AID 421; calls by dose curve;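 further: potency means the concentration at half of the fitted maximal effect; cells exposed to compound for 40 hours at 37 °C before readout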); settings: BJ fibroblast viability, qHTS
How it was run: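 Normal human BJ foreskin fibroblasts, 1500/well in complete medium, treated 40 hr at 37 °C. Cellular ATP by CellTiter-Glo luminescence; normalized to DMSO and 100 uM tamoxifen, AC50 from Hill fit.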

[2] = Cell Viability - Jurkat (AID 426;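 active means dose-dependent loss of cell ATP signal giving a full or clear fitted curve, ranked by lower potency value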; further: potency means the concentration at half of the fitted maximal effect); settings: qHTS
How it was run: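 Jurkat (clone E6-1, human T-cell leukemia) cells, 5000/well in complete medium, were exposed to compound for 40 hr at 37 °C. Viability was read as intracellular ATP by CellTiter-Glo luminescence; AC50 came from Hill fits of concentration-response data.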

[3] = Cell Viability - Hek293 (AID 427;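 active means compounds whose dose-response curve shows a full or clear partial loss of cell viability, called from curve shape rather than a numeric limit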;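 further: potency means the concentration at half of the fitted maximal effect; cells exposed to compound for 40 hours at 37 °C before reading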); settings: qHTS
How it was run: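 HEK293 cells in complete medium were exposed to compound for 40 hr at 37 °C, then cellular ATP was read by CellTiter-Glo luminescence. Data were normalized to DMSO (basal) and 100 uM tamoxifen (100% inhibition), and AC50 came from Hill fits.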

[4] = Cell Viability - HepG2 (AID 433; calls by dose curve;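 further: potency means the concentration at half of the fitted maximal effect; potency for ATP loss meaning cytotoxicity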); settings: qHTS
How it was run: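 ATP luminescence (CellTiter-Glo) after 40 h compound exposure, 37 °C, HepG2, 1500 cells/well, complete medium. Normalized: DMSO = basal, 100 uM tamoxifen = 100% inhibition. AC50 via standard Hill equation.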

[5] = Cell Viability - SK-N-SH (AID 435; calls by dose curve; further: potency means the concentration at half of the fitted maximal effect); settings: SK-N-SH neuroblastoma cell viability qHTS
How it was run: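 CellTiter-Glo ATP luminescence, 20 min RT read; cells pre-plated 5 hr, compound 40 hr at 37 °C, 1500 cells/well, complete medium. Normalized DMSO = 0, 100 uM tamoxifen = 100% inhibition; Hill-fit AC50.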

[6] = biological target: Mitogen-activated protein kinase 10 (Mus musculus) (UniProt Q61831); experiment: JNK3 AlphaScreen Assay (AID 530; active means well fitted curve in either direction with a large enough effect, not every such curve was filed as active;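 further: kinase came from lysate of stimulated human HepG2 cells; signal reports phosphorylation of biotinylated GST-cJun 1-79 at Ser73 with 10 µM ATP; on the % scale 0 is the no-effect control and ±100 the full control effect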)
How it was run: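 Room-temperature AlphaScreen kinase assay; pre-activated HepG2 lysate as JNK3 source, biotin-GST-cJun(1-79) substrate, 10 uM ATP, compound 15 min preincubation.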

[7] = Cell Viability - N2a (AID 540); settings: N2a mouse neuroblastoma cell viability; at 92.2 µM (top of the series);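 further: plate controls were DMSO alone for no effect and tamoxifen control for full effect; nearly all actives have a fitted effect of over 45% in size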
How it was run: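 Mouse neuroblastoma N2a cells (1500/well) were preincubated 5 hr at 37 °C, then exposed to compounds for 40 hr at 37 °C in complete medium. Viability was read as intracellular ATP by CellTiter-Glo luminescence; AC50 from Hill fits.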

[8] = Cell Viability - NIH 3T3 (AID 541); settings: NIH 3T3 cell viability, qHTS; at 92.2 µM (top of the series);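 further: plate controls were DMSO alone for no effect and tamoxifen positive control for full effect; nearly all actives have a fitted effect of over 25% in size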
How it was run: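 NIH 3T3 mouse embryo fibroblasts (1000 cells/well) were plated in complete medium and treated with compound for 40 hr at 37 °C. Viability was read as intracellular ATP by CellTiter-Glo luminescence; AC50 values came from Hill-equation fits of concentration-response data.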

[9] = Cell Viability - HUV-EC-C (AID 542); further: on the % scale 0 is the no-effect control and ±100 the full control effect; nearly all actives have a fitted effect of over 35% in size
How it was run: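 HUV-EC-C normal human vascular endothelial cells, 1000 cells/well, pre-incubated 5 hr at 37 °C, then exposed to compounds for 40 hr at 37 °C in complete medium. Viability measured as intracellular ATP by CellTiter-Glo luminescence; AC50 from Hill fits.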

[10] = Cell Viability - H-4-II-E (AID 543); further: on the % scale 0 is the no-effect control and ±100 the full control effect; nearly all actives have a fitted effect of over 35% in size
How it was run: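 Rat hepatoma H-4-II-E cells (1500/well) were plated, incubated 5 hr at 37 °C, then exposed to compounds for 40 hr at 37 °C. Cellular ATP was read by CellTiter-Glo luminescence; AC50 came from Hill-equation fits of concentration-response data.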

[11] = Cell Viability - SH-SY5Y (AID 544);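 further: 0% = DMSO alone and -100% = 100 µM tamoxifen; nearly all actives have a fitted effect of over 55% in size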
How it was run: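 Human neuroblastoma SH-SY5Y cells (1500/well) in complete medium were exposed to compounds for 40 hr at 37 °C; intracellular ATP was then quantified by CellTiter-Glo luminescence after 20 min at room temperature. AC50 came from Hill-equation concentration-response fits.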

[12] = Cell Viability - Renal Proximal Tubule (AID 545);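 further: 0% = DMSO only and -100% = 100 µM tamoxifen; nearly all actives have a fitted effect of over 40% in size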
How it was run: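 Rat kidney proximal tubule cells, freshly isolated; 1000 cells/well, 5 hr settle, compound 40 hr 37 °C. CellTiter-Glo 20 min RT, luminescence read. AC50 by standard Hill fit.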

[13] = Cell Viability - Mesenchymal (AID 546);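 further: cells exposed to compound for 40 hours before reading; 0% = DMSO only and -100% = 100 µM tamoxifen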
How it was run: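 AC50 values reflect the drop in intracellular ATP in a human kidney mesenchymal line derived from normal glomeruli. Treatment lasts 40 hr at 37 °C in complete medium, and the signal comes from CellTiter-Glo luminescence.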

[14] = Cellular Toxicity (caspase-3) HepG2 (AID 654);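 further: cells exposed to compound for 16 hours before reading; 0% = DMSO alone and 100% = caspase signal from 100 µM tamoxifen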
How it was run: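 HepG2 cells (1500/well) in complete medium were treated with compounds for 16 hr at 37 °C. Caspase-3/7 activity was then read as luminescence from peptide-aminoluciferin cleavage. AC50 came from Hill fits, normalized to DMSO and 100 uM tamoxifen.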

[15] = Cellular Toxicity (caspase-3) Jurkat (AID 655);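 further: cells exposed to compound for 16 h at 37 °C before reading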
How it was run: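 Luminescent caspase-3/7 readout (aminoluciferin substrate cleavage) in human T-cell leukemia Jurkat cells after 16 hr compound exposure. Concentration-response normalized to DMSO and 100 uM tamoxifen; AC50 by standard Hill equation.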

[16] = Cellular Toxicity (caspase-3) HUV-EC-C (AID 656);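 further: 0% = DMSO basal and 100% = 100 µM tamoxifen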
How it was run: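 Luminescent caspase-3/7 activation (aminoluciferin substrate cleavage) in HUV-EC-C cells after 16 hr compound exposure, 37°C. Signal normalized to DMSO basal and 100 uM tamoxifen as 100%; AC50 from concentration-response fitted with the Hill equation.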

[17] = Cellular Toxicity (caspase-3) SHSY5Y (AID 657)
How it was run: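 Luminescent caspase-3/7 readout (aminoluciferin release) in SH-SY5Y cells after 16 h compound exposure in complete medium. Activity scaled between DMSO basal and 10 uM staurosporine as 100%; concentration-response fitted to Hill equation for AC50.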

[18] = Cellular Toxicity (caspase-3) MRC-5 (AID 659);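 further: 0% = DMSO basal and 100% = 10 µM staurosporine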
How it was run: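 Concentration-dependent caspase 3/7 activation is measured in human normal lung fibroblasts (MRC-5) following 16-hour treatment. AC50 values come from standard Hill-equation modeling of luminescence normalized to DMSO and 10 uM staurosporine.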

[19] = Cellular Toxicity (caspase-3) Mesangial (AID 660);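 further: cells exposed to compound for 16 h before the caspase read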
How it was run: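 Human renal glomerular mesangial cells (1000/well) were treated with compounds for 16 h at 37 °C in complete medium, then caspase 3/7 activity was read by Caspase-Glo luminescence. Data were normalized to DMSO and 100 uM tamoxifen; AC50 from Hill fits.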

[20] = Cellular Toxicity (caspase-3) SK-N-SH (AID 661);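 further: 0% = DMSO basal and 100% = 10 µM staurosporine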
How it was run: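 SK-N-SH human neuroblastoma cells (1500/well) were treated with compounds for 16 hr at 37 °C in complete medium; caspase 3/7 activity was read by Caspase-Glo luminescence. AC50 came from Hill fits of data normalized to DMSO and 10 uM staurosporine.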

[21] = Cellular Toxicity (caspase-3) H-4-II-E (AID 663);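 further: cells exposed to compound for 16 hr before readout; 0% = DMSO basal and 100% = 100 µM tamoxifen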
How it was run: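 Apoptosis induction is scored as increased luminescence from caspase 3/7 substrate cleavage in rat hepatoma H-4-II-E cells exposed to compound for 16 hr. Activity is scaled between DMSO and 100 uM tamoxifen.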

[22] = Cellular Toxicity (caspase-3) Hek293 (AID 664);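 further: cells exposed to compound for 16 h at 37 °C before readout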
How it was run: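 HEK293 cells were exposed to compounds in complete medium for 16 hr at 37 °C, then caspase-3/7 activity was read by Caspase-Glo 3/7 luminescence after 20 min at room temperature. Data normalized to DMSO and 100 uM tamoxifen; AC50 from Hill fits.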

COC(=O)c1ccccc1C(=O)OC
inactive: Potency [1] > 92 µM | Potency [2] > 92 µM | Potency [3] > 92 µM | Potency [4] > 92 µM | Potency [5] > 92 µM | outcome [6] | activity change, negative = cytotoxicity [7] 4.28% | activity change, negative = cytotoxicity [8] 2.58% | outcome [9] | outcome [10] | outcome [11] | outcome [12] | outcome [13] | outcome [14] | outcome [15] | outcome [16] | outcome [17] | outcome [18] | outcome [19] | outcome [20] | outcome [21] | outcome [22]
